# High-throughput results deposited in PubChem by National Center for Advancing Translational Sciences (NCATS).
# Sampled rows, rich in hits. Any-hit rate of the full collection: about 1.3%.
# gsp ag: agonists of gsp mutant (McCune-Albright syndrome). actives 0.13% (n = 340,000). gsp mutant cells, cAMP HTRF, 30 min. Potency, µM (top dose mostly 76.9 µM), usual class: activators; active means well fitted activation curve with a large enough effect; inconclusive means small, poorly fitted or top-dose-only effect, or another doubt; inactive means no such curve, though single readings can be large or run the other way; cell line not stated here;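 further: phosphodiesterase inhibitor Ro 20-1724 added with compounds to block cAMP breakdown; nearly all actives have a fitted effect of over 60% in size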
#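 Cells stably selected in G418 were plated at 2000/well, grown 16-24 hr, then given compounds in DMSO with the PDE inhibitor […] (300 uM solution added) for 30 min at 37C; cAMP was read by HTRF.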
# gsp antagonist: gsp mutant antagonism; actives 0.4% (n = 340,000); gsp-mutant cells, cAMP HTRF, 30 min; Potency, µM (titrated, usually from 76.9 µM), hits mostly inhibitors; calls by dose curve; cell line not stated here;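 further: intracellular cAMP measured with PDE inhibitor Ro 20-1724 present during compound exposure; nearly all actives have a fitted effect of over 65% in size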
#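 G418-selected cells were plated in DMEM/10% FBS for 16-24 h at 37C, then treated with compounds plus the PDE inhibitor […] (300 uM solution added) for 30 min at 37C. Intracellular cAMP was measured by HTRF after 30 min lysis at room temperature.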
# RXFP1 antagonist: antagonists of human relaxin receptor RXFP1 | Q9HBX9 | HEK293-RXFP1, relaxin-stimulated cAMP HTRF, 30 min; hits give low values | activity change, negative = inhibition, % at 57.5 µM | actives 0.59% (n = 350,000) | AID 1259400;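 active means activity change of -60% or lower, but not beyond a set lower limit; inconclusive means change between -60% and -40%, or beyond the set limit; inactive means change above -40%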
# Target sequence (Q9HBX9 whole entry, looked up): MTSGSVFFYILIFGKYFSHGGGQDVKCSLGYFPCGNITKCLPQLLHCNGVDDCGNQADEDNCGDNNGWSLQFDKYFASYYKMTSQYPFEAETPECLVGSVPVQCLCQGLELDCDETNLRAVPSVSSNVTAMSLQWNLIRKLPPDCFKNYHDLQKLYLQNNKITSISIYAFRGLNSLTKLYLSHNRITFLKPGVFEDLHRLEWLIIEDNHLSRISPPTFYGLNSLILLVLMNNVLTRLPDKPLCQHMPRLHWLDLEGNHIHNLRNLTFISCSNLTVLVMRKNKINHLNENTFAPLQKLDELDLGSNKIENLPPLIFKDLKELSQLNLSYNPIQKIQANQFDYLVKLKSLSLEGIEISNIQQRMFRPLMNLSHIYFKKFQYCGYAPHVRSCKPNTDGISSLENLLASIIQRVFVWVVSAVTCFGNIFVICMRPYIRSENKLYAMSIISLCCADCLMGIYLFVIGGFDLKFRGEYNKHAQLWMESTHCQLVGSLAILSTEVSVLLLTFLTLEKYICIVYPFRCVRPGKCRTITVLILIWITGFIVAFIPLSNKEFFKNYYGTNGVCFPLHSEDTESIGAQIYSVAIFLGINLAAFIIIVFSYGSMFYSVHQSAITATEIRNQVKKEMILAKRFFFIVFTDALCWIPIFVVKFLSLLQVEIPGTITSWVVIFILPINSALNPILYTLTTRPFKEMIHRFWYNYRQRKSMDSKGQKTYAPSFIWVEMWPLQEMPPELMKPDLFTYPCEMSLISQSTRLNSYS
# RXFP1 agonist: RXFP1 (human) receptor agonism; Q9HBX9; HEK293T-RXFP1 cAMP TR-FRET, 30 min; response scale: percent of porcine relaxin response, buffer zero; Potency, µM (highest dose often 57.5 µM), usual class: activators; actives 0.3% (n = 370,000); AID 2676; active means well fitted activation curve with a large enough effect; inconclusive means small, poorly fitted or top-dose-only effect; further: nearly all actives have a fitted effect of over 60% in size
#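 cAMP rise read by TR-FRET after 30 min, 37C compound exposure (up to 58 uM) in RXFP1-transfected HEK293 cells with Ro 20174 present. EC50 from Hill-equation fits, with 29 nM porcine relaxin as 100% and buffer as basal.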
# Akt phos inh: Akt phosphorylation inhibition. Neuro2A IGF-stimulated pAkt S473 HTRF, 20 min; hits give low values. actives 0.32% (n = 360,000). activity change, % for hits at 50 µM; in the data active means activity change below about -80%; inconclusive means mostly about -51% to -80%
#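 Neuro2A cells in DMEM with 0.5% FBS, overnight at 37 deg C, given compound at single 50 µM final, then IGF (6 nM final) for 20 min at 37 deg C. Lysed; phospho-Akt Ser473 by HTRF after 24 h, 665/615 ratio.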
# A number is an active result; n = inactive; u = inconclusive; x = no result given; [ ] = remark or other dose.
SMILES,gsp ag,gsp antagonist,RXFP1 antagonist,RXFP1 agonist,Akt phos inh
O=C(Nc1ccc2nc(SCC(=O)N3CCOCC3)sc2c1)c1ccccc1Cl,x,x,-64,n,x
O=C(COc1ccc(Br)cc1)Nc1ccc(C(=O)Nc2ccccc2C(=O)O)cc1,n[15.4 µM],n,n,n,n
COc1ccc(OCC(=O)Nc2ccc(C(=O)Nc3ccccc3C(=O)O)cc2)cc1,n,40µM,n,n,n
C=CCNC(=O)CC1C(=O)NCCN1Cc1ccc(-c2ccccc2)cc1 (stereo not given),n,n,n,n,n
CCCc1ccc(OCC(=O)N2CCN(C(=O)COc3ccc(CCC)cc3OC)CC2)c(OC)c1,x,x,n,x,x
O=C(Nc1ccc(Cl)c(Cl)c1)Nc1nnc(-c2ccncc2)s1,n[15.4 µM],n,n,n,n
O=C(O)CCN1C(=O)/C(=C/c2cn(-c3ccccc3)nc2-c2cccs2)SC1=S,n,35µM,n,n,n
Cc1cccc(C)c1OCc1cc(=O)n2c3c(sc2n1)CCCC3,x,x,x,n,x
CCOC(=O)CNC(=S)N(Cc1ccco1)Cc1ccccc1Cl,n,39.8µM,n,n,n
CC(C)(C)c1csc(NNC(=O)c2ccc(Br)cc2)n1,n[15.4 µM],n,-61.1,n,n
Cn1c(=O)n(CCc2ccccc2)c(=O)c2c1nc1n2CCN1c1ccc(Cl)cc1,x,x,n,n,x
Cc1ccc(C)c(N2CCN(C(=O)CCCn3c(=S)[nH]c4cc5c(cc4c3=O)OCO5)CC2)c1,n,n,-102,n,x
COc1ccc(OC)c(NC(=O)COC(=O)c2n[nH]c3ccccc23)c1,n,44.7µM,n,n,n
Cc1ccc(S(=O)(=O)N2CCOCC2)cc1C(=O)Nc1cc(S(=O)(=O)N2CCCCC2)ccc1O,n,n,n,x,n
Cc1c(NC(=O)c2cc(-n3cnnc3)ccc2Cl)cccc1-c1nc2ccccc2s1,n,u,n,n,-88%
CN(C)CCOC(c1ccccc1)c1ccc(Br)cc1 (stereo not given),x,x,n,x,x
O=C(NCc1ccccn1)c1ccc(CS(=O)(=O)Cc2ccc(Cl)cc2)o1,n,n,n,n,-126.2%
COc1ccc(N(Cc2cccs2)C(=O)COc2cc(C)c(Cl)c(C)c2)cc1,x,x,-69,n,x
O=C(CSc1n[nH]c(=O)n1C1CC1)Nc1ccc(Cl)c(Cl)c1,n[15.4 µM],n,n,n,n
CC(C)Oc1ccc(Br)cc1/C=N\NC(N)=S,u,n,-64.7,n,n
CCN(CCNC(=O)c1ccc(CSc2nc3ccncc3[nH]2)cc1)c1ccccc1,n,n,x,n,n
COc1ccc(OC)c(-c2cc(C(=O)Nc3cccc(Cl)c3C)no2)c1,x,x,n,n,x
CCCCCCCn1c2c(c(=N)c3c1CCC3)CCCC2,n[15.4 µM],x,n,n,n
CSc1nnc2c(n1)OC(c1cccc(O)c1Cl)Nc1ccccc1-2 (stereo not given),x,x,n,n,x
O=C(Oc1ccc(N(C(=O)c2ccncc2)S(=O)(=O)c2ccc(F)cc2)cc1)c1ccncc1,n,n,-90,n,n
SMILES,gsp ag,gsp antagonist,RXFP1 antagonist,RXFP1 agonist,Akt phos inh
CCCOc1ccc(NC(=O)CC2C(=O)N(CC)C(=S)N2CCNC(C)=O)cc1 (stereo not given),n[15.4 µM],n,n,n,n
CS(=O)(=O)c1ncc(Cl)c(C(=O)Nc2ccc3ccccc3c2)n1,n,n,-93.0,n,n
O=C(CN1CCN(Cc2ccccc2)CC1)Nc1ccc([N+](=O)[O-])cc1C(=O)Nc1ccccc1F,n,u,n,n,n
Cc1ccc(N(CC(O)CN(C)C)S(=O)(=O)c2ccccc2)cc1 (stereo not given),n,n,n,n,n
C=CCOC(=O)C1=C(C)N(C)C(=O)NC1c1cc2c(cc1Br)OCO2 (stereo not given),n,n,-74,n,x
S=c1nc(NCc2ccc3c(c2)OCO3)c2ccccc2[nH]1,n,u,n,n,n
CC(C)c1nn2c(=O)cc(COC(=O)c3ccccc3NC(=O)c3cccc(Cl)c3)nc2s1,x,x,n,n,x
Cc1ccc(/C=C/C(=O)c2ccc(C)cc2)cc1,u,n,n,n,n
Cc1cnc2cc(Cl)ccc2c1SCC(=O)O,10µM,n,n,n,n
O=C(Nc1nc(-c2cccs2)c(C(=O)C(F)(F)F)s1)c1ccco1,u,n,n,25µM,n
Nc1nc(Sc2ccc([N+](=O)[O-])c3nonc23)c2[nH]cnc2n1,13µM,n,n,x,n
Cn1c(=O)cc(SCC(=O)NCCCN2CCOCC2)c2ccc(Cl)cc21,28µM,n,n,n,n
Cc1ccc(C(=O)N/N=C\c2ccc(-c3ccc([N+](=O)[O-])cc3)o2)cn1,n,n,n,n,n
CCN1CCCC1CNC(=O)c1ccc2c(c1)N(Cc1ccccc1F)C(=O)c1ccccc1S2(=O)=O (stereo not given),u,n,-100,n,n
CCOC(=O)c1nnn(-c2nonc2N)c1-c1ccc(OCC)cc1,n,n,n,n,-112%
COc1cccc(OC)c1C(=O)NC(=S)Nc1ccc2c(c1)Cc1ccccc1-2,n,n,n,n,-115%
O=C(Cn1cc(C(=O)c2ccco2)c2ccccc21)NCc1ccco1,n,n,n,n,-105%
CCOc1ccccc1N1CC(C(=O)Nc2ccc(C(=O)O)cc2)CC1=O (stereo not given),n,n,n,n,-112%
COc1cccc(C2C(C(=O)c3cccs3)=C(O)C(=O)N2CCN2CCOCC2)c1 (stereo not given),n,n,n,n,n
Cn1c(=O)c2c(ncn2CC(=O)NC2CCCCC2)n(C)c1=O,13µM,n,n,16µM,n
O=C(O)c1ccc(Nc2nc3c(s2)CCCC3)cc1,10µM,n,n,n,n
O=C(/C=C/c1ccc(Cl)cc1)NCCN1CCOCC1,u,n,n,n,-95%
N#Cc1c(NC(=O)CSc2ncccn2)oc(-c2ccccc2)c1-c1ccccc1,n,n,n,x,n
CC(C)c1nc(N2CCN(C(=O)c3ccco3)CC2)c(C#N)c2c1COC(C)(C)C2,n,n,-61,n,n
COc1ccnc2c1CCCCC2S(=O)c1nc2ccccc2[nH]1 (stereo not given),x,x,n,x,x
SMILES,gsp ag,gsp antagonist,RXFP1 antagonist,RXFP1 agonist,Akt phos inh
CC(=O)N1CCc2c(sc(NC(=O)CSc3ccc(F)cc3)c2-c2nc3ccccc3s2)C1,x,x,n,n,x
C#Cc1ccc(-c2ccccc2F)cc1,x,x,n,x,x
Cc1ccc(OCC(=O)N(Cc2ccc(N(C)C)cc2)CC2CCCO2)cc1C (stereo not given),x,x,n,n,x
C/C(=N\NC(=O)c1ccc(-c2ccccc2)cc1)C1C(=O)c2ccccc2C1=O,n,28µM,n,n,n
CCOC(=O)CC1=NS(=O)(=O)c2ccccc2N1,n,n,n,n,-106%
CCOc1ccc(S(=O)(=O)NCc2ccc3c(c2)CCN3C(=O)c2ccc(C)cc2)cc1,x,x,n,n,x
CC(C)c1ccc(NC(=O)c2snc3ccc(Cl)cc23)cc1,n,28.2µM,n,n,n
O=C(CCN1C(=O)/C(=C/c2cccs2)SC1=S)Nc1cccc(O)c1,n,40µM,u,n,n
